# ± gives the standard deviation of the averaged measurements.
# Assays:
# DLD1 = test: nucleolar normality score relative to DMSO (fraction of DMSO control); RPE1 is a non-cancer human cell line; higher = more normal nucleoli (less nucleolar stress)
# Procedure: (§1)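 Selected screen hits were validated in hTERT lines (BJ5TA, CHON-002, RPE1) and cancer lines (DLD1, HCT116). Cells were immunostained for nucleolin and UBF and the nucleolar normality score was measured per field of view, with 4 fields per drug. Scores are normalized to each cell line's own DMSO control. Dose and time are not stated for this panel.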
# HCT116 = test: as above
# Procedure: as §1
Compound,nucleolar normality score (DLD1),nucleolar normality score (HCT116)
COC[C@H](NC(=O)c1cnc(C)s1)C(=O)N[C@@H](COC)C(=O)N[C@@H](Cc1ccccc1)C(=O)[C@@]1(C)CO1 [Oprozomib],0.471 ± 0.054,0.658 ± 0.046
C=CCNC1=C2C[C@@H](C)C[C@H](OC)[C@H](O)[C@@H](C)/C=C(\C)[C@H](OC(N)=O)[C@@H](OC)/C=C\C=C(/C)C(=O)NC(=CC1=O)C2=O,0.436 ± 0.052,0.462 ± 0.027
CN1CC[C@H](c2c(O)cc(O)c3c(=O)cc(-c4ccccc4Cl)oc23)[C@H](O)C1 [Flavopiridol],0.432 ± 0.076,0.452 ± 0.057
COc1cccc2c1C(=O)c1c(O)c3c(c(O)c1C2=O)C[C@@](O)(C(=O)CO)C[C@@H]3O[C@H]1C[C@H](N)[C@H](O)[C@H](C)O1 [Doxorubicin],0.36 ± 0.056,0.253 ± 0.036
CCc1cnn2c(NCc3ccc[n+]([O-])c3)cc(N3CCCC[C@H]3CCO)nc12 [Dinaciclib],0.442 ± 0.09,0.428 ± 0.052
CN(C)CCNC(=O)c1cccn2c(=O)c3cc4ccccc4cc3nc12,0.173 ± 0.037,0.202 ± 0.013
CC(C)C[C@H](NC(=O)[C@H](CCc1ccccc1)NC(=O)CN1CCOCC1)C(=O)N[C@@H](Cc1ccccc1)C(=O)N[C@@H](CC(C)C)C(=O)[C@@]1(C)CO1 [Carfilzomib],0.436 ± 0.059,0.574 ± 0.063
Cc1nc(-c2cn3c(n2)-c2ccc(-c4cnn(C(C)(C)C(N)=O)c4)cc2OCC3)n(C(C)C)n1 [Taselisib],0.485 ± 0.067,0.588 ± 0.052
CC(C)c1c2cc(-c3ccnc(NC4CCC(NC5CCOCC5)CC4)n3)ccc2nn1C (centres undefined),0.509 ± 0.046,0.507 ± 0.016
CC(C)c1cc(C(=O)N2Cc3ccc(CN4CCN(C)CC4)cc3C2)c(O)cc1O [Onalespib],0.363 ± 0.023,0.434 ± 0.027
Cc1cnc(CNC(=O)c2c(=O)c3ccc(N4CCCN(C)CC4)nc3n3c2sc2ccccc23)cn1,0.224 ± 0.045,0.404 ± 0.19
CC(C)n1nc(-c2ccc3oc(N)nc3c2)c2c(N)ncnc21 [Sapanisertib],0.398 ± 0.035,0.549 ± 0.021
